Assay outcomes from PubChem.
ADAM17 inh: inhibits human ADAM17 | P78536 | recombinant ADAM17, EDANS/DABCYL FRET peptide cleavage | inhibition, % at 6.95 µM | 370,000 tested, 0.83% active | AID 720648;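 active = inhibition above the mean of compounds lying between control limits plus 3 SD, set per campaign, cut at about 8.5% in these data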;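 also: 0% = DMSO-only wells as the low control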
PLC-beta3 inh: inhibitors of human phospholipase C beta3. Q01970. Purified PLC-beta3, fluorogenic substrate, fluorescence. inhibition, % at 12.2 µM. 370,000 tested, 0.18% active. AID 720704; in the data active = inhibition above about 11%;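 also: 0% = median of compound wells on plate and 100% = full blocker control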
Rce1 inh: blocks yeast Ras-converting enzyme; AID 2563; 290,000 tested, 0.27% active; calls only; yeast membranes, quenched prenylated peptide cleavage fluorescence;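 active = fall in fluorescence gain of 50% or more versus controls, with final raw signal at or below 3038400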;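 also: plate controls were neutral control wells for no effect and wells lacking membranes for full effect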
Target sequence (Q03530 whole entry, looked up): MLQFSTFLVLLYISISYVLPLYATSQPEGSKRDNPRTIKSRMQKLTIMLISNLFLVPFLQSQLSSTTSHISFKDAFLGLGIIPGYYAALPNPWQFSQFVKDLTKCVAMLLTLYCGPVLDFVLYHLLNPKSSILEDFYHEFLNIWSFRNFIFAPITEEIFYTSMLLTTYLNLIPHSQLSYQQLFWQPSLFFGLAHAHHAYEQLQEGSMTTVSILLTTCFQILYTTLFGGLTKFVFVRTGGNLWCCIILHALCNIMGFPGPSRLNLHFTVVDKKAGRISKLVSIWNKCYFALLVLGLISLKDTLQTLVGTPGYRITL
ADAM10 inh: ADAM10 inhibition, QFRET primary screen | recombinant ADAM10, EDANS/DABCYL FRET peptide cleavage, 3 h | inhibition, % at 7 µM | 370,000 tested, 0.62% active;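 active = inhibition above a per-campaign cutoff equal to the mean of compounds falling between control-based bounds plus 3 SD, cut at about 20% in these data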;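 also: 0% = DMSO wells while the 100% control is not disclosed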
PLC-gamma1 inh: inhibitors of human phospholipase C gamma1; purified PLC-gamma1, fluorogenic substrate, fluorescence; inhibition, % at 12.2 µM; 370,000 tested, 0.84% active; AID 720700; P19174; in the data active = inhibition above about 9.5%
ADAM10 ctr: counter-screen for ADAM17 exosite inhibitors: inhibitors of human ADAM10 | shares compounds with ADAM17 inh | recombinant ADAM10, EDANS/DABCYL FRET peptide cleavage, 3 h | inhibition, % at 6.95 µM | 2,900 tested, 47% active | AID 743256;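 active = mean inhibition over the triplicate runs exceeds the activity threshold set in the earlier primary screen, cut at about 20% in these data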;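 also: 0% = DMSO wells and 100% = marimastat wells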
ADAM17 confirm: human ADAM17 inhibition, confirmation; recombinant ADAM17, EDANS/DABCYL QFRET peptide cleavage; shares compounds with ADAM17 inh; AID 743257; 2,900 tested, 65% active; inhibition, % at 6.95 µM;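 active = mean inhibition across replicates above the hit cutoff set in the primary screen, cut at about 8.5% in these data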;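 also: 0% = DMSO wells and 100% = marimastat wells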
* = called active by the depositor; i = inactive; x = no result shown. Only some compounds are listed: those with a hit (about 2.1% of all), similar ones and a draw of the others.

SMILES	ADAM17 inh	PLC-beta3 inh	Rce1 inh	ADAM10 inh	PLC-gamma1 inh	ADAM10 ctr	ADAM17 confirm
CC1(C2(O)CCCCC2)NCCc2ccccc21 (stereo unspecified)	-1.5	-5.2	x	-2.5	-1.1	x	x
CCNC(=S)NNC(=O)c1csc(C)c1	-4.3	7.8	i	3.0	-1.4	x	x
O=C(c1cc(-c2ccccc2)nc2ccccc12)N1CCN(c2ccccc2O)CC1	13.7*	5.0	i	13.2	6.5	28.6*	19.3*
NC(=O)C1(N2CCCCC2)CCN(S(=O)(=O)c2ccccc2)CC1	-4.5	-6.5	i	-6.2	3.8	x	x
Oc1ccccc1CN1CCCC(N2CCN(c3cccc(C(F)(F)F)c3)CC2)C1 (stereo unspecified)	9.0*	-1.5	i	11.4	1.7	23.7*	19.3*
O=C(NCc1ccccc1Cl)c1nnc(CS(=O)(=O)c2ccccc2)o1	10.9*	5.1	i	17.2	1.9	-1.5	-0.6
C[C@H]1CN([C@@H](C)CO)C(=O)Cc2cc(NC(=O)C3CC3)ccc2O[C@H]1CN(C)Cc1ccc(Oc2ccccc2)cc1	9.3*	3.3	x	19.4	3.5	28.8*	18.8*
COC1=CC(C)C2CC3OC(O)CC4C(C)=C(OC)C(=O)C(C2(C)C1=O)C34C (stereo unspecified)	0.1	3.7	x	-12.0	1.0	x	x
CC(C)c1ccc(/C=N/n2c(-c3ccccc3)n[nH]c2=S)cc1	10.1*	-1.8	i	18.9	7.5	9.5	4.6
CCCCN1C[C@H](c2ccc(OC)cc2)[C@@H](CC(=O)Nc2ccc(Br)cc2)C1=O	14.0*	6.5	x	10.3	7.8	4.2	4.1
O=C(N/N=C/c1ccc[nH]1)c1cc(-c2ccc(Cl)cc2)nc2ccccc12	9.6*	-77.7	i	16.2	-46.8	21.6*	15.3*
Cc1c(C=O)c2ccccn2c1C(=O)c1ccccc1	3.5	-12.3	i	2.2	-13.7	x	x
CCCS(=O)(=O)NC(=O)C1(C)CCCN(C(=O)c2ccc(C#N)cc2)C1 (stereo unspecified)	-1.1	2.6	x	0.4	1.3	x	x
O=C(NCCNc1ccc([N+](=O)[O-])cc1C(F)(F)F)c1ccccc1F	0.8	3.9	i	1.5	4.5	x	x
CC(C)(C)c1ccc(S(=O)(=O)Nc2ccc(C(=O)N3CCCC3)cc2)cc1	-0.1	-7.7	i	4.6	6.8	x	x
O=C(CCl)N1CCN2C(=O)c3ccccc3C12c1ccc(Cl)cc1 (stereo unspecified)	0.0	-1.6	i	2.3	0.8	x	x
O=C(Nc1cccc([N+](=O)[O-])c1)OCc1ccc2c(c1)OCO2	2.6	5.9	x	11.9	3.0	x	x
COc1cc(COC(=O)Oc2ccc(CNC(C)=O)cc2OC)c([N+](=O)[O-])cc1OC	10.0*	5.5	i	14.7	4.0	3.2	2.7
O=C(NCc1cccc(C(F)(F)F)c1)c1cccc(S(=O)(=O)NCc2ccccc2)c1	12.0*	-0.8	i	18.0	4.9	24.2*	11.2*
N/C(=N\N=C\c1ccc(O)c(O)c1)c1nonc1N	-14.6	-32.9	i	-36.1	-21.1	x	x
COc1ccc(CNC(=O)c2cn(Cc3ccccc3OC)c(=O)s2)cc1	-1.0	-4.3	x	-10.2	2.1	x	x
COC(=O)c1c(C(=O)OC)c(-c2ccc(OC)cc2)n2c1CS(=O)(=O)C2	-4.0	-1.9	i	2.2	-2.0	x	x
CC(C)(C)OC(=O)NCCCC[C@H](NC(=O)c1[nH]cnc1C(=O)N[C@@H](Cc1ccccc1)C(=O)OC(C)(C)C)C(=O)OC(C)(C)C	1.4	3.0	i	1.4	4.7	x	x
O=[N+]([O-])c1cccc(-c2csc(N/N=C/c3cccc(O)c3)n2)c1	6.7	3.5	i	19.5	3.8	x	x
CN(C)/C=N/c1nc2nccc(-c3cccc(Cl)c3)n2n1	-80.8	-320.8	x	-294.7	-239.1	x	x
SMILES	ADAM17 inh	PLC-beta3 inh	Rce1 inh	ADAM10 inh	PLC-gamma1 inh	ADAM10 ctr	ADAM17 confirm
CN(C)c1ccc(C(CNC(=O)c2ccc(C#N)cc2)c2c[nH]c3ccccc23)cc1 (stereo unspecified)	6.8	0.5	i	12.7	-1.0	x	x
COc1ccc(-c2nc(NC(=O)C3CC(=O)N(Cc4ccco4)C3)sc2C)cc1 (stereo unspecified)	9.1*	-43.6	x	-4.2	-27.4	10.0	7.0
COc1cccc(N=C2SC(CC(=O)Nc3ccccc3)C(=O)N2Cc2ccccn2)c1 (stereo unspecified)	2.1	-6.5	i	17.3	1.4	x	x
Cc1ccc(Cn2c(C(CO)Nc3nc(-c4ccc(Cl)c([N+](=O)[O-])c4)cs3)nc3ccccc32)cc1 (stereo unspecified)	16.8*	6.1	i	19.5	4.5	16.3	9.7*
Cc1ccn(-c2ccc(NC(=O)c3cccs3)cc2)n1	-1.8	-9.2	i	1.8	-2.8	x	x
CC(C)COc1cccc(C(=O)Nc2cc(S(=O)(=O)N3CCOCC3)ccc2N2CCCC2)c1	10.8*	-19.8	x	-5.8	-7.2	20.9*	11.1*
COc1ccc(Cl)cc1NC(=O)NNC(=O)C(=O)Nc1ccc(F)cc1	-0.7	-6.7	x	-7.2	-4.4	x	x
CCn1nc(C)c(C(=O)Nc2cc(Oc3ccc(Cl)cc3)cc([N+](=O)[O-])c2)c1C	12.5*	-1.6	i	14.9	9.0	39.3*	17.6*
COc1cccc(NC(=S)N/N=C2/CCCCc3ccccc32)c1	9.2*	-3.2	i	7.5	2.4	7.5	4.9
CC(=O)c1cccc(N(CC(=O)NC2CCCCC2)C(=O)Cn2nnc(-c3ccccc3)n2)c1	-3.0	-6.9	i	1.4	-0.4	x	x
O=C(Cn1nnc(-c2ccccc2F)n1)Nc1ccc(Cl)c(Cl)c1	1.4	1.4	x	-2.1	1.2	x	x
Cc1noc(C)c1C(=O)OCC(=O)Nc1ccccc1Oc1ccccc1	8.7*	1.8	i	11.8	0.8	5.9	11.2*
CCC(C)[C@H](NC(=O)[C@@H]1CSC2c3ccccc3C(=O)N21)C(=O)NCC1CCCO1 (stereo partly specified)	11.6*	-2.5	i	0.5	3.6	7.2	2.7
Cc1cccc(/C=N/n2c(-c3ccncc3)n[nH]c2=S)c1	11.1*	7.8	i	9.5	-0.1	12.0	3.8
O=C(NCC(=O)N1CCN(C(c2ccccc2)c2ccccc2)CC1)c1ccc(Br)o1	0.1	-2.8	i	1.0	4.2	x	x
CN(C)CCCNC(=S)N(CCCN(C)C)Cc1cc2cc3c(cc2[nH]c1=O)OCO3	-55.3	-26.2	i	-176.0	-14.5	x	x
COc1ccc(Cc2nnc(N/N=C/c3ccc(O)cc3)[nH]c2=O)cc1OC	9.3*	5.9	i	9.1	6.2	2.7	5.3
O=C(Nc1cccc(Cl)c1)c1ccc(F)c(S(=O)(=O)NCc2ccc3c(c2)OCO3)c1	8.7*	-6.7	i	17.6	1.6	24.3*	12.9*
Cc1ccccc1C(=O)c1c[nH]c(C(=O)NCC2CCCO2)c1 (stereo unspecified)	9.2*	9.2	i	9.2	2.5	-9.8	0.5
